AmpC det inh: blocks E. coli AmpC beta-lactamase in presence of detergent | purified AmpC, nitrocefin hydrolysis with detergent | AID 584 | 71,000 compounds, 0.09% hits | P00811 | Potency, µM (highest dose often 28.7 µM), for inactives: at the highest dose activity change, negative = inhibition; active = well fitted curve in the direction sought with a large enough effect; inconclusive = small, poorly fitted or top-dose-only effect; also: % is scaled to controls: 0 for no effect and ±100 for the full control effect
Target sequence (P00811 whole entry, looked up): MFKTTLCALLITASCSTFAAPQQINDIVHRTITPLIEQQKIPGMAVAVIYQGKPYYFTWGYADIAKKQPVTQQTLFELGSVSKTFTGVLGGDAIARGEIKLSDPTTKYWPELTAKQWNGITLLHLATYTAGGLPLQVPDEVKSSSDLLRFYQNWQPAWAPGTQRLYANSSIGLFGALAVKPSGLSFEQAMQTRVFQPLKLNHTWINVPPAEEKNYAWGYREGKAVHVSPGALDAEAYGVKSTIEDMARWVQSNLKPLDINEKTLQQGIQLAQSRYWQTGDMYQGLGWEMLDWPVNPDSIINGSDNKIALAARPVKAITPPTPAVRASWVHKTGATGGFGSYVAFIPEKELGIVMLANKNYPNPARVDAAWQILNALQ
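E. coli AmpC (5.3 nM) in 20 mM phosphate pH 7.0 with 0.01% Triton X-100, preincubated 15 min RT with compound; nitrocefin (2 uL of 800 uM stock) hydrolysis followed by 480 nm absorbance every 20 s over 4 min.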
SmPrx2 inh: blocks S. mansoni peroxiredoxin 2 enzymatic activity; S. mansoni Prx2 activity coupled to TGR/GSH (TGR is thioredoxin glutathione reductase), NADPH fluorescence loss, qHTS; Potency, µM; 65,000 compounds, 0.07% hits; AID 448
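Enzyme mix: 100 uM NADPH, 25 nM TGR, 700 uM GSH, 50 nM Prx2 in 100 mM phosphate pH 7.4, 10 mM EDTA, 0.01% Tween-20. 15 min RT with compound; NADPH/GSH added, H2O2 starts reaction; NADPH fluorescence read 8 min.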
Anthrax LT inh: inhibitors of anthrax lethal toxin internalization. Cells, anthrax lethal toxin internalization, FRET ratio (460/530). Potency, µM (doses to about 40 µM), for inactives: at the highest dose activity change, negative = inhibition, hits mostly inhibitors. 70,000 compounds, 0.67% hits. AID 912; also: % is scaled to controls: 0 for no effect and ±100 for the full control effect; nearly all actives have a fitted effect of over 50% in size
AmpC nodet inh: AmpC beta-lactamase inhibition, detergent-free assay | AmpC nitrocefin hydrolysis, absorbance 480 nm, no detergent | Potency, µM (series often up to 28.7 µM), for inactives: at the top dose activity change, negative = inhibition | 71,000 compounds, 1.8% hits; also: % of control where 0% means no effect
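AmpC in 20 mM phosphate buffer pH 7.0 was preincubated 15 min at room temperature with compounds. Nitrocefin (800 uM stock) was then added and hydrolysis followed at 480 nm every 20 s for 4 min.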
Starred values were filed as active, the others as inactive; ! = not confirmed by another sample; [ ] = dose if it differs, or a comment. A selection: hits, their analogues and other compounds. The true share with any hit is near 2.6%. Unless noted, calls follow the shape of the full dose curve. Potency is read from the fitted curve at half-maximal effect.

Results for O=C(O)Cn1c(=O)oc2cc(S(=O)(=O)N3CCOCC3)ccc21 ?
AmpC det inh: 7.5%; SmPrx2 inh: >57; Anthrax LT inh: 0.6%; AmpC nodet inh: -2.0%

What do the screens show for `N=C1Sc2ccccc2C2=NCCCN12`?
AmpC det inh: -1.1%; SmPrx2 inh: >57; Anthrax LT inh: 0.0251µM*; AmpC nodet inh: -13.3%

How did O=C(Cn1ncc2c(=O)oc3ccccc3c21)NCCN1CCN(c2ccccc2F)CC1 do in these assays?
AmpC det inh: 11.8%; SmPrx2 inh: >57; Anthrax LT inh: -0.3%; AmpC nodet inh: 3.98µM*[single pt active]

How did Oc1ccc(Cl)cc1Sc1cc(Cl)ccc1O do in these assays?
AmpC det inh: -3.2%[5.75 µM]; SmPrx2 inh: >57; Anthrax LT inh: 5.01µM*!; AmpC nodet inh: -12.5%[5.75 µM]

How did c1ccc(-c2ccc(N3CC4(CCNCC4)C3)cc2)cc1 do in these assays?
AmpC det inh: -2.8%; SmPrx2 inh: >57; Anthrax LT inh: 12.6µM*; AmpC nodet inh: 82.1%

What do the screens show for `CCCCn1c(=S)[nH]c2c(oc3ccc(Cl)cc32)c1=O`?
AmpC det inh: 1.0%; SmPrx2 inh: >57; Anthrax LT inh: 22.0%; AmpC nodet inh: 6.31µM*

Results for COc1ccc(NC(=O)c2cc(CC(C)C)on2)cc1OC ?
AmpC det inh: 12.1%; SmPrx2 inh: >57; Anthrax LT inh: -5.2%; AmpC nodet inh: 3.98µM*[single pt active]

Results for O=C(Nc1ccc(Nc2ccc3c(c2)C(=O)c2ccccc2C3=O)c2c1C(=O)c1ccccc1C2=O)c1ccccc1 ?
AmpC det inh: 0.6%[5.75 µM]; SmPrx2 inh: >57; Anthrax LT inh: -5.8%[8 µM]; AmpC nodet inh: 8.7%[5.75 µM]

Results for O=C(C1=C(O)C(=O)N(Cc2ccccc2)C1c1ccncc1)c1ccco1 (stereo not given) ?
AmpC det inh: -2.3%; SmPrx2 inh: >57; Anthrax LT inh: 1.0%; AmpC nodet inh: -0.2%

What do the screens show for `Cc1cccc(C2CC(c3ccc(F)cc3)Nc3nc(N)nn32)c1` (stereo not given)?
AmpC det inh: 10.5%; SmPrx2 inh: >57; Anthrax LT inh: 7.8%; AmpC nodet inh: 3.98µM*[single pt active]

What do the screens show for `O=c1[nH]cc(CS(=O)(=O)Cc2c[nH]c(=O)[nH]c2=O)c(=O)[nH]1`?
AmpC det inh: -2.7%[5.75 µM]; SmPrx2 inh: >57; Anthrax LT inh: -12.7%[8 µM]; AmpC nodet inh: 13.0%[5.75 µM]

Results for Cn1c(Cn2c(=O)sc3ccccc32)nnc1SCC(=O)Nc1ccc(Cl)cc1 ?
AmpC det inh: 11.5%; SmPrx2 inh: >57; Anthrax LT inh: 7.8%; AmpC nodet inh: 3.98µM*[single pt active]

What do the screens show for `O=C(O)Cc1[nH]cnc1C(=O)O`?
AmpC det inh: 0.5%[5.75 µM]; SmPrx2 inh: >57; Anthrax LT inh: 1.6%[8 µM]; AmpC nodet inh: -12.5%[5.75 µM]

Results for N#Cc1c(-c2ccccc2)no[n+]1[O-] ?
AmpC det inh: 0.1%; SmPrx2 inh: 8.68*; Anthrax LT inh: -5.2%; AmpC nodet inh: 3.3%

How did O=C1C2C3C=CC(C3)C2C(=O)N1CCCCN1C(=O)C2C3C=CC(C3)C2C1=O (stereo not given) do in these assays?
AmpC det inh: -3.5%; SmPrx2 inh: >57; Anthrax LT inh: -2.3%; AmpC nodet inh: 1.4%

What do the screens show for `CCn1c2ccccc2c2cc(NC(=O)C3CCN(S(=O)(=O)c4cccs4)CC3)ccc21`?
AmpC det inh: -1.1%; SmPrx2 inh: >57; Anthrax LT inh: -28.5%; AmpC nodet inh: 12.6µM*

How did CN(C1CCCCC1)S(=O)(=O)c1ccc2c(c1)c(=O)c(C(=O)NCCN1CCCC1)cn2C do in these assays?
AmpC det inh: 10.3%; SmPrx2 inh: >57; Anthrax LT inh: 10µM*; AmpC nodet inh: 90.8%

What do the screens show for `CCCc1cc(C(=O)Nc2cc(Br)ccc2O)no1`?
AmpC det inh: 6.4%; SmPrx2 inh: >57; Anthrax LT inh: inconclusive; AmpC nodet inh: 15.8µM*[single pt active]

How did Cc1nc(NCc2ccccc2)c2nc(-c3ccccc3)n(C3CCN(Cc4ccccc4)C3)c2n1 (stereo not given) do in these assays?
AmpC det inh: 14.7%; Anthrax LT inh: inconclusive; AmpC nodet inh: 70.5%

Results for COc1ccc(NC(=O)NCCN2C(=O)C3C4C=CC(C4)C3C2=O)cc1 (stereo not given) ?
AmpC det inh: 12.2%; SmPrx2 inh: >57; Anthrax LT inh: 8.7%; AmpC nodet inh: 2.51µM*[single pt active]

Results for COc1ccccc1NC(=O)C1(C)Cc2ccccc2C(=O)O1 (stereo not given) ?
AmpC det inh: 7.3%; SmPrx2 inh: >57; Anthrax LT inh: -0.8%; AmpC nodet inh: 3.98µM*[single pt active]

How did Cn1c(C(=O)NCCc2c[nH]c3ccccc23)cc2sccc21 do in these assays?
AmpC det inh: 11.7%; SmPrx2 inh: >57; Anthrax LT inh: inconclusive; AmpC nodet inh: -5.9%

How did c1ccc(CNc2ccnc(-c3ccoc3)n2)cc1 do in these assays?
AmpC det inh: 8.2%; SmPrx2 inh: >57; Anthrax LT inh: inconclusive; AmpC nodet inh: 18.2%

How did O=C1c2ccccc2C(=O)N1c1ccc(Cc2ccc(N3C(=O)c4ccccc4C3=O)cc2)cc1 do in these assays?
AmpC det inh: -5.3%[5.75 µM]; SmPrx2 inh: >57; Anthrax LT inh: inconclusive; AmpC nodet inh: 5.5%[5.75 µM]

What do the screens show for `CCCc1cc(C(=O)Nc2ccc(C)cc2)no1`?
AmpC det inh: 16.3%; SmPrx2 inh: >57; Anthrax LT inh: inconclusive; AmpC nodet inh: 3.98µM*[single pt active]

What do the screens show for `Cc1c2ccccc2c(CSC(=N)N)c2ccccc12`?
AmpC det inh: -1.4%[5.75 µM]; SmPrx2 inh: >57; Anthrax LT inh: 6.3%[8 µM]; AmpC nodet inh: -11.7%[5.75 µM]

What do the screens show for `CC(C)=CCl`?
AmpC det inh: -1.5%; Anthrax LT inh: 3.6%; AmpC nodet inh: -4.2%

How did CC(C)NS(=O)(=O)c1ccc2c(c1)oc(=O)n2C do in these assays?
AmpC det inh: 11.3%; SmPrx2 inh: >57; Anthrax LT inh: 4.2%; AmpC nodet inh: 7.9%

How did C[N+](C)(N)CCC[N+](C)(C)N do in these assays?
AmpC det inh: -1.2%[5.75 µM]; SmPrx2 inh: >57; Anthrax LT inh: -6.4%[8 µM]; AmpC nodet inh: -4.8%[5.75 µM]

Results for NCCSCCc1ccccc1 ?
AmpC det inh: -3.9%[5.75 µM]; SmPrx2 inh: >57; Anthrax LT inh: 4.3%[8 µM]; AmpC nodet inh: 3.4%[5.75 µM]

What do the screens show for `O=C(Nc1ccc(S(=O)(=O)NCc2ccccc2)cc1)Nc1ccc2c(c1)OCO2`?
AmpC det inh: -2.1%; SmPrx2 inh: >57; Anthrax LT inh: inconclusive; AmpC nodet inh: 10µM*

What do the screens show for `CCN1CCN(CCNC(=O)C2CCCN(Cc3nc(-c4cccc(Cl)c4)oc3C)C2)CC1` (stereo not given)?
AmpC det inh: 11.5%; SmPrx2 inh: >57; Anthrax LT inh: 3.98µM*; AmpC nodet inh: 81.5%

How did Cc1ccccc1S(=O)(=O)Cc1ccc(C(=O)N2CC(C)CC(C)C2)o1 (stereo not given) do in these assays?
AmpC det inh: 10.0%; SmPrx2 inh: >57; Anthrax LT inh: 2.7%; AmpC nodet inh: 3.98µM*[single pt active]

What do the screens show for `C[C@H]1CC[C@@H]2[C@@H](C)C(=O)O[C@H]3O[C@@]4(C)CC[C@@H]1[C@]32OO4`?
AmpC det inh: -0.8%; SmPrx2 inh: >57; Anthrax LT inh: inconclusive; AmpC nodet inh: 6.5%

How did Cc1ccccc1-c1ccc2ncnc(-n3ccnc3)c2c1 do in these assays?
AmpC det inh: 10.4%; SmPrx2 inh: >57; Anthrax LT inh: 5.01µM*; AmpC nodet inh: 44.8%

Bioassay records (PubChem)
